{
  "source": "PubChem BioAssay AID1704",
  "about": "(The Scripps Research Institute Molecular Screening Center, 2009)",
  "assay": "blockers of isoproterenol-driven CNG channel signal – cell-based, HEK293-CNG parental, membrane potential fluorescence, Y1 set, counter-screen for NPY-Y1 potentiator/agonist project (AID 1704);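 note: 0% = isoproterenol-stimulated DMSO wells and 100% = unstimulated DMSO wells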",
  "conditions": "isoproterenol cAMP, at 3.6 µM, active compounds read high",
  "note": "The other results are listed elsewhere or left out. A number with no mark means an inactive call. The source made the active and inactive calls.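 Rule for the calls: active = inhibition above the mean of stimulated solvent-only control wells plus 3 SD (cut at about 22% in these data); inactive = the rest.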",
  "data": [
    {"smiles": "Cc1nn(Cc2ccccc2Cl)c(Cl)c1C(=O)OC(C(=O)NC(N)=O)C(C)C", "note": "(configuration not stated)", "values": [
      {"measurement": "inhibition", "value": "43.1% (active)"}
    ]},
    {"smiles": "CSC1=NP(=S)(SC)N(C)c2nc3n(c21)CCC3", "note": "(configuration not stated)", "values": [
      {"measurement": "inhibition", "value": 3.97, "unit": "%"}
    ]}
  ]
}
